For 25 compounds, Potency results are on record in PubChem BioAssay (NCATS).

What all share (assay): qHTS profiling for inhibitors of Plasmodium falciparum proliferation (AID 504749); further: nearly all actives have a fitted effect of over 60% in size
Holding throughout (settings): P. falciparum in erythrocytes, SYBR Green DNA, 72 h; series mostly up to 28.7 µM
Background: Quantitative high-throughput screening tests each substance at several concentrations.

The subject of one test is CP256. Put shortly:
(§1)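 Parasite proliferation within erythrocytes, 72 h exposure. Endpoint: SYBR Green I fluorescence after overnight lysis at room temperature. Controls: 0.29 uM artemisinin, DMSO.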

In another test the test system is CP260. Put shortly:
as §1

The next test concerns CP262. Put shortly: as §1
The subject of another test is CP265. The method, boiled down: as §1
A further test deals with CP266. Put shortly: as §1
Another test relates to CP268. The method, boiled down:
as §1

A further test has as its system CP269. Put shortly:
as §1

A further test relates to CP286. The method, boiled down: as §1
For a further test, the system named is CP291. The method, boiled down:
as §1

A further test concerns CP297. Put shortly: as §1

Inconclusive results are not listed. Activity calls are given as the source filed them. The call rests on the fitted dose curve; in most records, active means well fitted inhibition curve with a large enough effect; inconclusive means small, poorly fitted or top-dose-only effect; inactive means flat fitted curve, though single readings scatter.
Potency means the concentration at half of the fitted maximal effect.

For the compound `CCCCCCCCCCCCOCCCN`, the Potency entry in the test on CP256, with CP260, with CP262, in the test on CP265, with CP266 and with CP268 was “inactive” in each case. The Potency result in the test with CP269, with CP286, with CP291 and in the test on CP297 was “inactive” throughout.
Take `CCCCC/C=C\C/C=C\C/C=C\CCCCC(=O)O`: the Potency result in the test on CP256, with CP260, with CP262, in the test on CP265, with CP266 and with CP268 was “inactive” each time. The Potency entry in the test with CP269, with CP286 and with CP291 was “inactive” each time.
Turning to `CO/N=C(/C(=O)N[C@@H]1C(=O)N2C(C(=O)O)=C(COC(N)=O)CS[C@H]12)c1ccco1`, the Potency result with CP256, with CP260, with CP262, with CP265, in the test on CP266 and in the test with CP268 was “inactive” in each case. The Potency result in the test on CP269, in the test on CP286 and with CP291 was “inactive” each time.
For `C=CC(=O)O`, the Potency result with CP256, in the test with CP260, in the test on CP262, in the test with CP265, in the test on CP266 and in the test on CP268 was “inactive” throughout. In addition, the Potency entry in the test on CP269, with CP286, in the test on CP291 and in the test on CP297 was “inactive” in each case.
Regarding `c1ccc2ccccc2c1`, the Potency entry in the test on CP256, in the test with CP260, with CP262, with CP265, in the test with CP266 and in the test with CP268 was “inactive” in each case. Also, the Potency entry with CP269, with CP286, in the test on CP291 and in the test with CP297 was “inactive” each time.
Take `O=C(O)/C=C/c1ccccc1`: the Potency entry in the test on CP256, with CP260, in the test on CP262, in the test on CP265, in the test on CP266 and with CP268 was “inactive” each time. Besides, the Potency entry in the test with CP269, in the test on CP286, with CP291 and in the test with CP297 was “inactive” each time.
Turning to `CC(C)CCC[C@@H](C)[C@H]1CC[C@H]2[C@@H]3CC=C4C[C@@H](O)CC[C@]4(C)[C@H]3CC[C@]12C`, the Potency result in the test on CP256, in the test with CP260, with CP262, with CP265, in the test with CP266 and in the test with CP268 was “inactive” each time. Moreover, the Potency result in the test on CP269, in the test on CP286, in the test on CP291 and with CP297 was “inactive” each time.
As for `CCN(CC)CCC(=O)N1c2ccccc2Sc2ccc(Cl)cc21`, the Potency in the test with CP256 is 11.2 µM (active); in the test on CP260, 8.91 µM (active).
For the compound `[O-][N+](=Nc1ccccc1)c1ccccc1`, the Potency entry with CP256, in the test on CP260, with CP262, in the test on CP265, in the test with CP266 and with CP268 was “inactive” each time. Also, the Potency result in the test with CP269, in the test on CP286, with CP291 and in the test on CP297 was “inactive” in each case.
As for `O=C(O)/C=C/C(=O)Nc1ccc(S(=O)(=O)Nc2nccs2)cc1`, the Potency entry in the test on CP256, in the test on CP260, with CP262, with CP265, with CP266 and in the test with CP268 was “inactive” throughout. Besides, the Potency result in the test on CP269, in the test with CP286 and in the test with CP291 was “inactive” in each case.
Take `C[C@H](CCC(=O)O)[C@H]1CC[C@H]2[C@@H]3CC[C@@H]4C[C@H](O)CC[C@]4(C)[C@H]3C[C@H](O)[C@]12C`: the Potency entry with CP256, in the test on CP260, in the test with CP262, with CP265, with CP266 and in the test with CP268 was “inactive” in each case. The Potency entry with CP269, in the test on CP286, in the test on CP291 and in the test on CP297 was “inactive” throughout.
Turning to `CC(C)CCCC(C)NC(C)C` (centres undefined), the Potency result in the test on CP256, with CP260, in the test with CP262, in the test with CP265, in the test with CP266 and in the test with CP268 was “inactive” throughout. Besides, the Potency entry in the test on CP269, with CP286 and in the test with CP291 was “inactive” each time.
As to `CCCCCCCCCCCCCC(=O)OCC(COP(=O)([O-])OCC[N+](C)(C)C)OC(=O)CCCCCCCCCCCCC` (centres undefined), the Potency entry in the test on CP256, in the test with CP260, in the test on CP262, in the test with CP265, in the test with CP266 and in the test with CP268 was “inactive” each time. Besides, the Potency result in the test on CP269, with CP286, in the test on CP291 and with CP297 was “inactive” each time.
Turning to `OC/C=C/c1ccccc1`, the Potency entry in the test on CP256, with CP260, with CP262, in the test on CP265, in the test with CP266 and in the test on CP268 was “inactive” throughout. Moreover, the Potency result in the test with CP269, with CP286, in the test with CP291 and in the test with CP297 was “inactive” throughout.
`CC(C)[C@H](N)C(=O)OCC(CO)OCn1cnc2c(=O)[nH]c(N)nc21` (some centres undefined): the Potency entry in the test on CP256, in the test with CP260, with CP262, with CP265, in the test on CP266 and in the test on CP268 was “inactive” throughout. Also, the Potency entry in the test with CP269, in the test with CP286, in the test on CP291 and in the test on CP297 was “inactive” in each case.
Turning to `O=C1CCC(c2ccccc2)(C2CCN(Cc3ccccc3)CC2)C(=O)N1` (centres undefined), the Potency entry in the test on CP256, in the test on CP260, with CP262, with CP265, in the test with CP266 and in the test on CP268 was “inactive” each time. Further, the Potency entry with CP269, in the test on CP286 and in the test on CP291 was “inactive” throughout.
In the case of `C=CC[N+]1([C@H]2C[C@H]3[C@@H]4CC[C@H]5C[C@H](O)[C@@H](N6CCOCC6)C[C@]5(C)[C@H]4CC[C@]3(C)[C@H]2OC(C)=O)CCCC1`, the Potency with CP256 was 11.2 µM (active).
On to `O=C1NCCN1c1ncc([N+](=O)[O-])s1`, for which the Potency result with CP256, with CP260, in the test with CP262, in the test on CP265, with CP266 and in the test on CP268 was “inactive” each time. The Potency result in the test with CP269, in the test with CP286, in the test on CP291 and in the test on CP297 was “inactive” each time.
With `O=C1CCC(=O)N1CO`, the Potency result with CP256, in the test with CP260, with CP262, with CP265, in the test with CP266 and with CP268 was “inactive” throughout. Besides, the Potency entry in the test on CP269, with CP286 and in the test with CP291 was “inactive” throughout.
In the case of `COc1cc(C)c(/C=C/C(C)=C/C=C/C(C)=C/C(=O)O)c(C)c1C`, the Potency result with CP256, in the test with CP260, in the test on CP262, with CP265, in the test with CP266 and in the test with CP268 was “inactive” each time. The Potency result in the test on CP269, in the test with CP286 and in the test with CP291 was “inactive” in each case.
Regarding `CC(=O)N=c1sc(S(N)(=O)=O)nn1C`, the Potency result with CP256, with CP260, with CP262, with CP265, with CP266 and with CP268 was “inactive” throughout. Further, the Potency result in the test with CP269, in the test with CP286, in the test with CP291 and in the test with CP297 was “inactive” each time.
In the case of `NC(=O)[C@H]1O[C@@H](O)[C@H](O)[C@@H](O)[C@@H]1O`, the Potency entry in the test with CP256, in the test with CP260, in the test with CP262, with CP265, in the test with CP266 and in the test with CP268 was “inactive” in each case. Besides, the Potency result with CP269, in the test on CP286, with CP291 and in the test with CP297 was “inactive” throughout.
Regarding `CCc1ccc(S(=O)(=O)O)cc1`, the Potency entry in the test with CP256, in the test on CP260, in the test with CP262, in the test with CP265, in the test with CP266 and with CP268 was “inactive” in each case. Moreover, the Potency result in the test on CP269, with CP286 and in the test with CP291 was “inactive” each time.
On to `Cc1cc(C(=O)NCCc2ccc(S(=O)(=O)NC(=O)NN3CCCCCC3)cc2)no1`, for which the Potency entry in the test with CP256, with CP260, in the test with CP262, in the test with CP265, with CP266 and with CP268 was “inactive” each time. Also, the Potency result in the test with CP269, with CP286 and in the test on CP291 was “inactive” throughout.
For the compound `CC(=O)Nc1ccc(OC(=O)c2ccccc2O)cc1`, the Potency result with CP256, with CP260, in the test with CP262, in the test with CP265, in the test on CP266 and in the test with CP268 was “inactive” each time. In addition, the Potency entry in the test on CP269, in the test on CP286, with CP291 and in the test on CP297 was “inactive” in each case.
